High-throughput results as filed in PubChem.
IL1B secr inh = qHTS for Inhibitors of Inflammasome Signaling: IL-1-beta AlphaLISA Primary Screen; THP-1 LPS/ATP IL-1B secretion, AlphaLISA, 16 h; active compounds read low; activity change, % at 57.5 µM; 4.7% of 360,000 active; AID 743279, 2014; in the data active = activity change below about -50%; inconclusive = mostly about -30% to -49%
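THP-1 cells pretreated 1 hr with compounds (up to 57.5 uM final), then stimulated with LPS (250 ng/mL final) plus ATP (1.25 mM final); secreted IL-1B measured by AlphaLISA after 16 hr, decreased signal indicating inhibition.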
DT40 TDP1 CPT = qHTS for Inhibitors of human tyrosyl-DNA phosphodiesterase 1 (TDP1): qHTS in cells in presence of CPT | Potency, µM (highest dose often 46.2 µM), usual class: inhibitors | 12% of 420,000 active | AID 686979, 2013 | chicken DT40 Tdp1-/-;hTDP1 cells + 20 nM CPT, ATP luminescence, 48 h; note: nearly all actives have a fitted effect of over 55% in size
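Chicken DT40 Tdp1-/- cells stably complemented with human TDP1 were seeded at 400 cells/well in medium containing 20 nM camptothecin, exposed to pin-transferred compounds, and grown at 37 °C for at least 48 hr. Viability was read as ATP luminescence.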
DT40 TDP1 no CPT = qHTS for Inhibitors of human tyrosyl-DNA phosphodiesterase 1 (TDP1): qHTS in cells in absence of CPT | Potency, µM (series often up to 46.2 µM), usual class: inhibitors | AID 686978, 2013 | DT40 Tdp1-/- hTDP1 cells, no CPT, ATP luminescence, 48 h | 15% of 420,000 active; note: nearly all actives have a fitted effect of over 55% in size
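Chicken DT40 Tdp1-/- cells stably complemented with human TDP1 were seeded at 400 cells/well with DMSO in place of 20 nM camptothecin. After compound pinning, cells grew at least 48 hr at 37 °C; viability read by CellTiter-Glo luminescence.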
HT1080-NT tox = qHTS for induction of synthetic lethality in tumor cells producing 2HG: qHTS for the HT-1080-NT fibrosarcoma cell line; HT-1080-NT fibrosarcoma viability, CellTiter-Glo ATP luminescence, 48 h; AID 686970, 2013; Potency, µM (top dose mostly 46.1 µM), most hits filed as cytotoxic; 1.6% of 360,000 active;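 note: NT is the 2HG producing partner of a matched IDH1 knockdown line; nearly all actives have a fitted effect of over 55% in size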
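Toxicity toward the 2HG-producing NT line was scored as %Activity, normalised to DMSO and no-cell wells, from CellTiter-Glo luminescence after 48 hours' treatment.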
HT1080 IDH1KD tx = qHTS for induction of synthetic lethality in tumor cells producing 2HG: qHTS for the HT-1080-IDH1KD cell line; 2% of 360,000 active; HT-1080 IDH1 knockdown viability, ATP luminescence, 48 h; AID 686971, 2013; Potency, µM (highest dose often 46.1 µM), hits mostly cytotoxic
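Cytotoxicity counter-line: IDH1KD HT-1080, 48 h, CellTiter-Glo. Curves classed by r2, magnitude and activity.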
Each line names hits and unclear results; the compound was inactive in the other large screens. Shown are actives, neighbours in structure and some others; about 19% of the full set was active somewhere. Unless noted, calls come from the whole dose curve; as a rule, active = well fitted curve in the direction sought with a large enough effect; inconclusive = small, poorly fitted or top-dose-only effect, or another doubt; inactive = no such curve, though single readings can be large; an effect the other way counts as inactive or inconclusive.

CCCCOc1cccc(C(=O)Nc2ccccc2N2CCCC2)c1	DT40 TDP1 no CPT inconclusive
COc1ccccc1OCCCOc1cccc(/C=C2\SC(=O)NC2=O)c1	DT40 TDP1 CPT inconclusive, DT40 TDP1 no CPT inconclusive, HT1080-NT tox inconclusive, HT1080 IDH1KD tx inconclusive
Cc1cc(C)c2nc(N(CCCN(C)C)C(=O)c3ccc(S(=O)(=O)N4CC(C)OC(C)C4)cc3)sc2c1 (stereo unspecified)	IL1B secr inh -96, DT40 TDP1 CPT 16µM, DT40 TDP1 no CPT 21µM
O=C(Nc1ccc(-c2n[nH]c(=S)o2)cc1)c1ccccc1	none
CCN(Cc1ccccc1)C(=O)CN(c1ccc(OC)cc1)S(=O)(=O)c1c(C)nn(C)c1C	DT40 TDP1 no CPT inconclusive (no result: IL1B secr inh, HT1080-NT tox, HT1080 IDH1KD tx)
COc1ccccc1CNC(=O)CCCn1c(=O)c2ccccc2n(Cc2ccccc2F)c1=O	DT40 TDP1 CPT 9.2µM, DT40 TDP1 no CPT 7.3µM (no result: IL1B secr inh, HT1080-NT tox, HT1080 IDH1KD tx)
CCOc1ccc(S(=O)(=O)N2CN3CCN(C3)C2)cc1	DT40 TDP1 CPT inconclusive, DT40 TDP1 no CPT inconclusive
O=C(O)CSc1ccc(NC(=O)Nc2ccccc2F)cc1	DT40 TDP1 CPT inconclusive, DT40 TDP1 no CPT inconclusive, HT1080 IDH1KD tx inconclusive
C=CCNC(=O)c1ccc(NC(=O)CC2SC(N3CCCC3)=NC2=O)cc1 (stereo unspecified)	none
CCOc1cc(N2CCOCC2)c(OCC)cc1NC(=O)C1CCCC1	DT40 TDP1 CPT inconclusive, DT40 TDP1 no CPT 29µM
COc1cccc(OC)c1C1=CC(=O)C[C@H](c2ccc3c(c2)OCO3)C1	DT40 TDP1 CPT inconclusive, HT1080-NT tox inconclusive, HT1080 IDH1KD tx inconclusive
C=CCn1c(SCC(=O)NCc2ccco2)nnc1-c1ccc2ccccc2n1	DT40 TDP1 CPT inconclusive, DT40 TDP1 no CPT 18.4µM
COc1ccccc1N1CCNC(C)C1=O (stereo unspecified)	DT40 TDP1 CPT inconclusive, DT40 TDP1 no CPT inconclusive
CC(=O)c1cccc(NC(=O)/C=C/c2ccc([N+](=O)[O-])s2)c1	IL1B secr inh -104, DT40 TDP1 CPT 1.3µM, DT40 TDP1 no CPT 1.5µM, HT1080-NT tox inconclusive, HT1080 IDH1KD tx inconclusive
CCCN1C(=O)c2cc(C(=O)Nc3cccc(C(C)=O)c3)ccc2C1Nc1cccc(C(C)=O)c1 (stereo unspecified)	DT40 TDP1 CPT 8.2µM, DT40 TDP1 no CPT 14.6µM, HT1080-NT tox inconclusive
CCNC(=S)Nc1cc(OCC)c(N2CCOCC2)cc1OCC	DT40 TDP1 CPT inconclusive, DT40 TDP1 no CPT inconclusive
Cn1c(=O)c(=O)n(C)c2cc(S(=O)(=O)N3CCN(c4cccc(C(F)(F)F)c4)CC3)ccc21	none
CSc1ncccc1C(=O)OCC(=O)N(C)Cc1ccc(C)cc1	DT40 TDP1 CPT inconclusive, DT40 TDP1 no CPT inconclusive
COc1ccc2c(c1)CC(C(=O)NCCN1CCN(c3cccc(Cl)c3)CC1)CO2 (stereo unspecified)	DT40 TDP1 CPT 16µM, DT40 TDP1 no CPT 15µM (no result: IL1B secr inh, HT1080-NT tox, HT1080 IDH1KD tx)
CCCCC1=CC2=CC(=O)C(C)(OC(=O)CC)C(=O)C2=CN1c1ccccc1 (stereo unspecified)	DT40 TDP1 CPT inconclusive, DT40 TDP1 no CPT 16µM
Cc1ccccc1Nc1nnc(SCC(=O)NC2CCCc3ccccc32)s1 (stereo unspecified)	DT40 TDP1 CPT inconclusive, DT40 TDP1 no CPT inconclusive
COc1ccc(S(=O)(=O)N2CCCCC2)cc1NC(=O)C1COc2ccccc2O1 (stereo unspecified)	DT40 TDP1 CPT 23.1µM, DT40 TDP1 no CPT 23.1µM
COc1ccc(CNC(=O)COC(=O)c2cc(C)oc2C)cc1	none
N#Cc1ccccc1OCC(=O)NNC(=O)CCC1CCCC1	none
COc1cccc(C2=C(C(C)=O)Sc3nncn3N2C(C)=O)c1	DT40 TDP1 CPT inconclusive, DT40 TDP1 no CPT 23µM (no result: IL1B secr inh, HT1080-NT tox, HT1080 IDH1KD tx)
CC(=O)Nc1ccc(-c2ccnc3c2CC(C)(C(=O)Nc2ccc(Cl)c(C(F)(F)F)c2)O3)cc1 (stereo unspecified)	DT40 TDP1 CPT 15µM, DT40 TDP1 no CPT 23µM, HT1080-NT tox inconclusive, HT1080 IDH1KD tx 16µM
O=C(c1ccco1)N1CCC2(CC1)CN(c1cccc(-c3ccccc3)c1)C2	DT40 TDP1 CPT 23µM, DT40 TDP1 no CPT 13µM (no result: IL1B secr inh, HT1080-NT tox, HT1080 IDH1KD tx)
CCOc1ccc(C(=O)N2CCc3cc(OC)c(OC)cc3C2)cc1OCC	DT40 TDP1 CPT inconclusive, DT40 TDP1 no CPT 29µM, HT1080 IDH1KD tx inconclusive
CC(C)(C)c1ccc(OCC(=O)Nc2ccncc2)cc1	DT40 TDP1 CPT inconclusive, DT40 TDP1 no CPT inconclusive
CC(=O)c1sc(NC(=O)CCS(=O)(=O)c2ccccc2)nc1C	DT40 TDP1 CPT 5.2µM, DT40 TDP1 no CPT 5.8µM, HT1080 IDH1KD tx inconclusive
COc1ccc(-c2ccc(C(C)=O)cc2)cc1[C@H]1[C@H]2C=CC[C@@H](C)[C@@H]2C(=O)N1Cc1ccccc1	DT40 TDP1 CPT 23.1µM, DT40 TDP1 no CPT 16.4µM
O=C(c1ccccc1)c1ccc(N2CCN(C(=O)c3ccc(F)cc3F)CC2)c(F)c1	IL1B secr inh inconclusive, DT40 TDP1 CPT 23µM, DT40 TDP1 no CPT inconclusive
CC1CN(C(=O)N2CCC(C(=O)NCc3ccccc3F)CC2)c2cc(Cl)ccc2O1 (stereo unspecified)	DT40 TDP1 CPT 21µM, DT40 TDP1 no CPT 15µM (no result: IL1B secr inh, HT1080-NT tox, HT1080 IDH1KD tx)
CCC(C)(c1nnnn1-c1c(C)cccc1C)N(N=O)c1ccccc1Cl (stereo unspecified)	DT40 TDP1 CPT inconclusive, DT40 TDP1 no CPT inconclusive
CCO[C@@H]1OC(C(=O)N2CCN(Cc3ccccc3)CC2)=C[C@H](c2coc3ccccc3c2=O)[C@H]1CCCO	DT40 TDP1 CPT 8.2µM, DT40 TDP1 no CPT 7.3µM
CCCOc1ccc(C2C(=O)N(C3CCCCCC3)CC(=O)N2CCC)cc1OC (stereo unspecified)	DT40 TDP1 CPT 23.1µM, DT40 TDP1 no CPT inconclusive (no result: IL1B secr inh, HT1080-NT tox, HT1080 IDH1KD tx)
Cc1sc2nc(CN(Cc3cccs3)C(=O)C3CC3)[nH]c(=O)c2c1C	DT40 TDP1 CPT 16.4µM, DT40 TDP1 no CPT 9.2µM
CCC(=O)Nc1ccc(/C(C)=N/NC(=O)c2c(Br)c(C)nn2C)cc1	DT40 TDP1 CPT inconclusive, DT40 TDP1 no CPT 15µM
CCCCC1=CC2=CC(=O)C(C)(OC(=O)CC)C(=O)C2=CN1CCc1ccc(Br)cc1 (stereo unspecified)	DT40 TDP1 CPT inconclusive, DT40 TDP1 no CPT inconclusive
CCN(CC)S(=O)(=O)c1ccc(C(=O)Nc2nnc(CSC)o2)cc1	none
COC(=O)[C@@]12C[C@@H](CC(=O)N3CCC(c4ccccc4)CC3)C(=O)N(Cc3cccc4ccccc34)C1=CCC(C)(C)C2	DT40 TDP1 CPT inconclusive, DT40 TDP1 no CPT inconclusive
O=C1NC(Cc2ccc(O)cc2)c2nc3ccc(Br)cc3c(=O)n2-c2cc3ccccc3cc21 (stereo unspecified)	DT40 TDP1 CPT 12µM, DT40 TDP1 no CPT 9.2µM, HT1080-NT tox 16µM, HT1080 IDH1KD tx 13µM
CCOc1ccc(CN(C)C(=O)[C@H](C)NC(=O)c2ccco2)cc1OC	none
